Results reported in PubChem BioAssay.
Activity calls are given as the source filed them.

How the values were obtained:
Albumin (Bos taurus) = Albumin (Bos taurus) (UniProt P02769); test: bovine serum albumin binders on microarray, profiling panel, artefact control for SMM control protein annotation, biochemical, small-molecule microarray, Alexa647 label, 635/667 nm fluorescence (AID 1118); details: BSA-A647 binding, fluorescence 635 nm, higher = more signal;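 further: score merges 667 nm emission intensity and signal-to-noise per printed compound spot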
Albumin (Bos taurus), sequence (P02769 whole entry, looked up): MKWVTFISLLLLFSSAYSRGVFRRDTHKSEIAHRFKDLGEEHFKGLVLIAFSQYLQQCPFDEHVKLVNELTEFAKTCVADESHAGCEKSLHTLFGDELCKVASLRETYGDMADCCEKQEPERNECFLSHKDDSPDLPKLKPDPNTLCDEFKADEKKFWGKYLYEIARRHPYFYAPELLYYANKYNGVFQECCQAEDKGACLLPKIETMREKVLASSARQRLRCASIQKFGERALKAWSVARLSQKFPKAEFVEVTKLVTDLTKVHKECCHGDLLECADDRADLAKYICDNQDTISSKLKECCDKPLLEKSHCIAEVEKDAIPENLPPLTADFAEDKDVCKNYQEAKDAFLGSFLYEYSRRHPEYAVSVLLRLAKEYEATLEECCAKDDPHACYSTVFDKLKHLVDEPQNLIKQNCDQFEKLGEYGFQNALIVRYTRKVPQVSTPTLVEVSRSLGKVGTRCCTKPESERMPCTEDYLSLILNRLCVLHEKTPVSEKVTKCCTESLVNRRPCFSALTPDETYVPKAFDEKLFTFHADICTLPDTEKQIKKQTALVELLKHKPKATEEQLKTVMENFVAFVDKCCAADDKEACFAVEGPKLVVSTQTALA

[1] = small-molecule microarray binders of probe aXIP, primary screen, biochemical, NeuroSMM set, 635/667 nm fluorescence (AID 1119); details: higher = more signal, called active from +8 up or from −8 down;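 further: probe is the protein aXip251-270 applied at 1 µg/mL to compound-printed slides; binding of probe to printed compounds measured as 667 nm fluorescence plus signal to noise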
[2] = small-molecule binders of probe aNOTCH3, primary screen, biochemical, small-molecule microarray, 635/667 nm fluorescence (AID 1120); details: higher = more signal;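 further: probe is a biotin-tagged antibody raised against NOTCH3 rather than NOTCH3 protein; score merges spot fluorescence near 667 nm with spot signal to noise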
[3] = small-molecule binders of probe aNOTCH2, primary screen, biochemical, small-molecule microarray, 635/667 nm fluorescence (AID 1121); details: higher = more signal;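 further: score merges feature fluorescence read at 667 nm with its signal to noise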
[4] = biological target: Carbonic anhydrase 2 (Homo sapiens) (UniProt P00918); test: CAII small-molecule binders, profiling panel, biochemical, small-molecule microarray, Alexa647-labelled CAII (AID 1122); details: CAII-A647 binding fluorescence, higher = more signal
[5] = COS7 lysate on small-molecule microarray, probe aHis, 635 nm (AID 1123); details: COS7 cell lysate, fluorescence, higher = more signal;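 further: z-score combines 667nm fluorescence intensity with signal-to-noise per printed compound spot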
[6] = compound binding in COS7 lysate, probe aLAP1, primary screen, cell lysate, small-molecule microarray (AID 1124); details: probe aLAP1, fluorescence, higher = more signal;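 further: lysate comes from COS7 cells expressing LAP1 and is applied at 0.3 µg/mL; score merges spot fluorescence near 667 nm with signal-to-noise over triplicate slides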
Sam68 (KHDRBS1) = test: Sam68 small-molecule binders, primary screen, biochemical, small-molecule microarray, 635 nm fluorescence (AID 1125); details: small-molecule microarray binding, higher = more signal;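 further: score merges 667 nm channel intensity with signal to noise over triplicate slides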
[7] = system: Chordin-like protein 2 (CHRDL2); test: CHRDL2 small-molecule binders, primary screen, biochemical, small-molecule microarray, 635 nm fluorescence (AID 1126); details: small-molecule microarray binding, fluorescence 635 nm; higher = more signal;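 further: printed compound slides probed with Chrdl2 protein at 4 µg/mL for 1 h at 4 C; score merges 667 nm emission intensity with signal to noise over three replicate slides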
[8] = biological target: Concanavalin-A (Canavalia ensiformis) (UniProt P02866); test: ConA small-molecule binders, primary screen, artefact control for SMM control protein annotation, biochemical, small-molecule microarray, Alexa647 label, 635 nm (AID 1127); details: ConA-A647 binding fluorescence, higher = more signal;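 further: z combines 667 nm emission intensity with signal-to-noise across three replicate slides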
Concanavalin-A (Canavalia ensiformis), sequence (P02866 whole entry, looked up): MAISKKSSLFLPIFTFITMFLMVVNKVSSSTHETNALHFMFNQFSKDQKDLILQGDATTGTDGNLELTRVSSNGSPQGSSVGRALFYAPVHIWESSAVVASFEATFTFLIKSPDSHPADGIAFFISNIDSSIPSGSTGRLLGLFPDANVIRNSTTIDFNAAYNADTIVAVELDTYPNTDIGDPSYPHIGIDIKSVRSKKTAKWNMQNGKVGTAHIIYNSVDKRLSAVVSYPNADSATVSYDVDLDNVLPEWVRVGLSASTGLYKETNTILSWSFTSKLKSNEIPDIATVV

[9] = anti-His antibody binders, primary screen, artefact control for SMM control protein annotation, biochemical, small-molecule microarray, 635 nm fluorescence (AID 1128); details: anti-His Alexa647 antibody binding, higher = more signal;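 further: score merges feature fluorescence with signal-to-noise for each printed compound spot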
[10] = system: Human papillomavirus type 1a E7 protein (residues 1-88); test: HPV1a E7 small-molecule binders, primary screen, biochemical, small-molecule microarray, residues 1-88, 635 nm (AID 1129); details: small-molecule microarray binding, fluorescence 635 nm; higher = more signal
[11] = biological target: Focal adhesion kinase 1 (Homo sapiens) (UniProt Q05397); test: small-molecule microarray binders of FAK, primary screen, biochemical, 635/667 nm fluorescence, BSA, DTT (AID 1130); details: PTK2 binding, 635 nm fluorescence, higher = more signal;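 further: composite of spot emission at 667 nm and signal to noise over triplicate slides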
Focal adhesion kinase 1 (Homo sapiens), sequence (Q05397 whole entry, looked up): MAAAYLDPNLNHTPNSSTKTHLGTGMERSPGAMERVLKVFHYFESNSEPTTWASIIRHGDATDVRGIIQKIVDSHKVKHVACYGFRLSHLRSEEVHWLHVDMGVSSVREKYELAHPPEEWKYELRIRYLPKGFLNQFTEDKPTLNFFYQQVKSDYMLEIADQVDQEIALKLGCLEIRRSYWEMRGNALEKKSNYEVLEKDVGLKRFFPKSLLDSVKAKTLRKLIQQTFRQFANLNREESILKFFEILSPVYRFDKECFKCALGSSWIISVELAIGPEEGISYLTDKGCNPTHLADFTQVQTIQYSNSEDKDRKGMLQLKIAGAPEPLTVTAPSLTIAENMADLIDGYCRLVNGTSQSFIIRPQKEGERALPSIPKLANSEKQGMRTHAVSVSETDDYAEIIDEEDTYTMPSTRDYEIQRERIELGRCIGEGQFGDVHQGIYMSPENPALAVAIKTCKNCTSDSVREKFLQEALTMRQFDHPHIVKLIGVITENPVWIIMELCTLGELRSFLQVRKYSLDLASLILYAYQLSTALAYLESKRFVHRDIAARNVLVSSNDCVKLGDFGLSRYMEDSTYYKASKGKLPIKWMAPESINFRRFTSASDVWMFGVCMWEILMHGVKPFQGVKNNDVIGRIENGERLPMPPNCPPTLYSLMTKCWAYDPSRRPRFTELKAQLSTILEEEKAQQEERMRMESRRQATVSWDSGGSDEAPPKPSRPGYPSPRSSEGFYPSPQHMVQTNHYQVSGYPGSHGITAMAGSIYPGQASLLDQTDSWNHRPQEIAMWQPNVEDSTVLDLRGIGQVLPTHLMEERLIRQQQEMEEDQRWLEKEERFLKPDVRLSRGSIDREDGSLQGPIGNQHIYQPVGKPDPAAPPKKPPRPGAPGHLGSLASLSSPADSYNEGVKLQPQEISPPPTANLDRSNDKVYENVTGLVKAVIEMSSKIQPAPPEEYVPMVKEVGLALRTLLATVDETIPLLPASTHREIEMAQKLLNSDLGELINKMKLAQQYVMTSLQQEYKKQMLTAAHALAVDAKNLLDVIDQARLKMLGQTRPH

[12] = system: Fibrinogen (Alexa647-labelled); test: fibrinogen binders on compound microarrays, profiling panel, artefact control for SMM control-protein annotation, biochemical, small-molecule microarray, 635/667 nm fluorescence (AID 1131); details: fibrinogen-A647 binding fluorescence, higher = more signal;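 further: z-score merges 667 nm fluorescence with per-spot signal-to-noise over triplicate slides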
[13] = biological target: Follistatin (Homo sapiens) (UniProt P19883); test: follistatin binders on small-molecule microarrays, primary screen, biochemical, small-molecule microarray, 635/667 nm fluorescence (AID 1132); details: FST binding, 635 nm fluorescence, higher = more signal
Follistatin (Homo sapiens), sequence (P19883 whole entry, looked up): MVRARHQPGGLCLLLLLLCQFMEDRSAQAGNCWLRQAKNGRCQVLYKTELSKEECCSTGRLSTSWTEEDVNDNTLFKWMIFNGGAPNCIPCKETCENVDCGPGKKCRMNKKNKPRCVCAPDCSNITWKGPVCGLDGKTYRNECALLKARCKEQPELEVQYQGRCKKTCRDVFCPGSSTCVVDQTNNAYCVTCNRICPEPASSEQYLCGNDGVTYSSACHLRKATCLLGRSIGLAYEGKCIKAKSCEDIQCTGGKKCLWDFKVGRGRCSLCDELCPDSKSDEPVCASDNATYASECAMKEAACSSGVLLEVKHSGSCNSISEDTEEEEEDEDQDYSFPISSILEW

[14] = biological target: Fibroblast growth factor 2 (Homo sapiens) (UniProt P09038); test: FGF2 binders on small-molecule microarrays, primary screen, biochemical, small-molecule microarray, 635/667 nm fluorescence (AID 1133); details: small-molecule microarray binding, FGF2, fluorescence 635/667; higher = more signal
Fibroblast growth factor 2 (Homo sapiens), sequence (P09038 whole entry, looked up): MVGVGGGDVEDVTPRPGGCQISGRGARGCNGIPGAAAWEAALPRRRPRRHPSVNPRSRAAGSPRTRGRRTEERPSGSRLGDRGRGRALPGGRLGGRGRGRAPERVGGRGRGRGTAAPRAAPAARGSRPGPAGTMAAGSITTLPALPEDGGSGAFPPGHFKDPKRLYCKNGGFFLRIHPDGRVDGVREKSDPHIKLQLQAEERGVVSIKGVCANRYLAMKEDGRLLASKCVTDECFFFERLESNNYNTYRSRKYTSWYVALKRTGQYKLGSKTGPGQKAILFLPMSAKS

[15] = mitochondrial membrane potential change in A549 cells, profiling panel, cell-based, JC-1 fluorescence, basal, 24 h, 100 nL (AID 1138); details: higher = more signal;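 further: A549 lung adenocarcinoma cells under basal conditions with no added stimulus; test concentration not given here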
Lefty1 = Lefty1 binders on small-molecule microarrays, primary screen, biochemical, small-molecule microarray, 635/667 nm fluorescence (AID 1139); details: small-molecule microarray binding, fluorescence 635/667; higher = more signal
[16] = system: wheat germ agglutinin (Triticum aestivum), Alexa647-labelled; test: wheat germ agglutinin binders on compound microarrays, profiling panel, artefact control for SMM control-protein annotation, biochemical, small-molecule microarray, 635/667 nm fluorescence (AID 1140); details: WGA-A647 binding, 635 nm fluorescence, higher = more signal;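 further: score merges 667 nm feature emission with signal to noise over triplicate slides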
[17] = biological target: Luciferin 4-monooxygenase (Photinus pyralis) (UniProt P08659); test: firefly luciferase enzyme inhibitors, primary screen, biochemical, luminescence, purified enzyme, 2006 set (AID 1141); details: SteadyGlo luminescence, 30 min, higher = more signal, called active from +8 up or from −8 down;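 further: cell-free assay with purified firefly luciferase at 100 ng per well in PBS; test concentration not given here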
Luciferin 4-monooxygenase (Photinus pyralis), sequence (P08659 whole entry, looked up): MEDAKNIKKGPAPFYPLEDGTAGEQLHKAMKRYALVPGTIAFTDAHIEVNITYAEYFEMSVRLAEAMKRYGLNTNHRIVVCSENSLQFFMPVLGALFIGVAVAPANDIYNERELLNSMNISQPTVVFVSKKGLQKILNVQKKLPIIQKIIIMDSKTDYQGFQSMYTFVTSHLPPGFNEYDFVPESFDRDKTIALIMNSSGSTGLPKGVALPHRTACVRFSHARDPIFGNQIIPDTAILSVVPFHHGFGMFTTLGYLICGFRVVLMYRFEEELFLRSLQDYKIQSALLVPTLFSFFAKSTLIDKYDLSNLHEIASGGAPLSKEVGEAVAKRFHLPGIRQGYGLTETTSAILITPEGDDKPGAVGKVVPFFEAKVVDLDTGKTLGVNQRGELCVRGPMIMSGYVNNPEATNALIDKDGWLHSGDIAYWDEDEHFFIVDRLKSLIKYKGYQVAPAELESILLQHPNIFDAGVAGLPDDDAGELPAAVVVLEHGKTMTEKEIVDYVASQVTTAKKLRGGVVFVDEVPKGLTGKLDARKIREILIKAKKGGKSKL

Row | SMILES | composite z-score (Albumin (Bos taurus)) | composite Z-score [1] | composite z-score [2] | composite z-score [3] | composite z-score [4] | composite z-score [5] | composite z-score [6] | composite z-score (Sam68 (KHDRBS1)) | composite z-score [7] | composite z-score [8] | composite z-score [9] | composite z-score [10] | composite z-score [11] | composite z-score [12] | composite z-score [13] | composite z-score [14] | z-score [15] | composite z-score (Lefty1) | composite z-score [16] | z-score [17]
1 | CC#CC(=O)Oc1ccc(Br)cc1C=CC(=O)OCC | -0.107 | 1.39 (inactive) | 0.144 | -0.0529 | 0.18 | 0.942 | 0.158 | 0.582 | 0.103 | 0.269 | -0.179 | 1.06 | 0.167 | -0.382 | 0.233 | -0.0698 | -0.817 | 0.0606 | 0.665 | -0.39 (inactive)
2 | C=C(CCCC)/C(=C/C[C@@H](OC(C)=O)c1ccccc1OCCO)c1cc(C(=O)OC)ccc1OC | 0.056 | -0.737 (inactive) | -0.0947 | -0.103 | 0.402 | 0.0769 | 0.0978 | 0.166 | -0.354 | -0.544 | -0.9 | -0.2 | -0.0448 | 0.259 | 0.35 | 0.16 | 2.6 | 0.384 | 0.0424 | -2.02 (inactive)
3 | C=CCN(Cc1ccccc1)C(=O)C(c1cccs1)N(C(=O)/C=C\C(=O)O)c1ccc(CCOCCO)cc1 (stereo not given) | 0.955 | 0.0165 (inactive) | -0.416 | -0.135 | 0.864 | -0.691 | -0.679 | -1.33 | -2.25 | -0.931 | -0.709 | -0.755 | -0.618 | -1.23 | -1.32 | -0.78 | 1.37 | -1.16 | -1.01 | -3.88 (inactive)
4 | COc1ccc(C(O)C2C=CC3C(=O)N(C)C(=O)C3N2NC(=O)OC(C)(C)C)c2ccccc12 (stereo not given) | 1.02 | -0.128 (inactive) | 0.424 | 0.0315 | 0.745 | 2.98 | 0.404 | 1.3 | -0.345 | 1.11 | 1.62 | 1.28 | 0.685 | 0.988 | 0.832 | -0.161 | -0.771 | -0.33 | 1.31 | -0.9 (inactive)
5 | CCCC=C(CCC)[C@@H](NC(=O)OCC(C)C)c1ccccc1 | 0.923 | -0.254 (inactive) | 1.03 | -0.0141 | 0.611 | 1.6 | -0.182 | 1.31 | -1.42 | 1.1 | 0.665 | 1.15 | 0.172 | 0.471 | 0.978 | 0.16 | -0.138 | 0.822 | 0.126 | 0.936 (inactive)
6 | CO[C@H]1O[C@H](CO)[C@@H](OC(=O)Nc2cccc(F)c2)[C@H](OC(=O)Nc2ccccc2)[C@H]1OC(=O)Nc1ccccc1 | -0.225 | 0.0063 (inactive) | 0.146 | -0.0664 | 0.65 | 1.24 | 0.168 | 1.29 | 0.323 | 0.899 | 2.02 | 1.29 | 0.656 | 0.993 | 1.35 | 1.12 | -1.18 | 1.3 | 0.662 | 0.124 (inactive)
7 | O=C(NC1CC1)[C@@H]1c2ccccc2C(=O)N(Cc2cc(F)cc(C(F)(F)F)c2)[C@H]1c1ccc(CO)cc1 | 0.416 | -0.0461 (inactive) | -0.182 | -0.112 | 0.237 | 0.668 | 0.747 | 0.521 | -0.791 | 0.0427 | 1.23 | -0.454 | 0.315 | -0.399 | 0.542 | -0.258 | 0.739 | -0.396 | 0.569 | -0.124 (inactive)
8 | CC(C)[Si](C#C[Si](C(C)C)(C(C)C)C(C)C)(O[C@H](C)c1cn(Cc2ccccc2)nn1)C(C)C | 0.551 | -0.539 (inactive) | 0.379 | -0.0956 | 0.48 | 0.664 | 0.177 | 1.03 | 0.289 | 0.598 | 0.386 | 1.01 | 0.677 | 0.872 | 0.509 | 0.427 | 0.0378 | 0.56 | 0.502 | -0.398 (inactive)
9 | COCCCNC(=O)[C@@H]1c2ccccc2C(=O)N(Cc2ccccc2)[C@H]1c1ccc(CO)cc1 | 0.405 | 0.59 (inactive) | 0.235 | 0.13 | 0.787 | 1.48 | 1.1 | 0.814 | 0.634 | 0.458 | 1.67 | 1.01 | -0.174 | 0.185 | 0.928 | 0.594 | 1.29 | 0.206 | 0.31 | 0.519 (inactive)
10 | COC(=O)c1c(CC[C@@H](CO)NC(=O)NCCc2c[nH]c3ccccc23)oc(C(=O)Cc2ccccc2)c1C(=O)OC | 0.0018 | -0.326 (inactive) | 0.0842 | -0.14 | 0.112 | 0.452 | -0.161 | 0.583 | 0.149 | 0.467 | 0.108 | 0.27 | 0.131 | 0.273 | 0.368 | 0.251 | -0.364 | 0.456 | 0.0707 | 0.521 (inactive)
11 | Cc1ccc(S[C@]2(C(=O)O)CC(=O)N(Cc3ccccc3C(F)(F)F)[C@@H]2c2ccc(CO)cc2I)cc1 | 0.426 | 0.286 (inactive) | -0.0716 | 0.0477 | 0.502 | 1.74 | 1.51 | 0.406 | -0.673 | -0.0929 | 0.275 | 0.0179 | -0.0066 | 0.0184 | 0.0699 | 0.511 | 0.348 | -0.781 | 0.75 | -0.499 (inactive)
